# About 14,000 (4.5%) of roughly 310,000 compounds showed an effect of 50% or more. The effect is printed as a negative number. The sample as a whole holds a higher share of strong results than the screen did.
# Molecular target: human ether-à-go-go-related gene (hERG) potassium channel (human, UniProt Q12809)
# Assay: primary screen, population patch clamp on CHO cells stably expressing hERG; higher = less effect of the substance
# 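Further: peak tail current of the secondary pulse compared with the same well before compound.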
# Chain of human ether-à-go-go-related gene (hERG) potassium channel (Q12809 whole entry, looked up): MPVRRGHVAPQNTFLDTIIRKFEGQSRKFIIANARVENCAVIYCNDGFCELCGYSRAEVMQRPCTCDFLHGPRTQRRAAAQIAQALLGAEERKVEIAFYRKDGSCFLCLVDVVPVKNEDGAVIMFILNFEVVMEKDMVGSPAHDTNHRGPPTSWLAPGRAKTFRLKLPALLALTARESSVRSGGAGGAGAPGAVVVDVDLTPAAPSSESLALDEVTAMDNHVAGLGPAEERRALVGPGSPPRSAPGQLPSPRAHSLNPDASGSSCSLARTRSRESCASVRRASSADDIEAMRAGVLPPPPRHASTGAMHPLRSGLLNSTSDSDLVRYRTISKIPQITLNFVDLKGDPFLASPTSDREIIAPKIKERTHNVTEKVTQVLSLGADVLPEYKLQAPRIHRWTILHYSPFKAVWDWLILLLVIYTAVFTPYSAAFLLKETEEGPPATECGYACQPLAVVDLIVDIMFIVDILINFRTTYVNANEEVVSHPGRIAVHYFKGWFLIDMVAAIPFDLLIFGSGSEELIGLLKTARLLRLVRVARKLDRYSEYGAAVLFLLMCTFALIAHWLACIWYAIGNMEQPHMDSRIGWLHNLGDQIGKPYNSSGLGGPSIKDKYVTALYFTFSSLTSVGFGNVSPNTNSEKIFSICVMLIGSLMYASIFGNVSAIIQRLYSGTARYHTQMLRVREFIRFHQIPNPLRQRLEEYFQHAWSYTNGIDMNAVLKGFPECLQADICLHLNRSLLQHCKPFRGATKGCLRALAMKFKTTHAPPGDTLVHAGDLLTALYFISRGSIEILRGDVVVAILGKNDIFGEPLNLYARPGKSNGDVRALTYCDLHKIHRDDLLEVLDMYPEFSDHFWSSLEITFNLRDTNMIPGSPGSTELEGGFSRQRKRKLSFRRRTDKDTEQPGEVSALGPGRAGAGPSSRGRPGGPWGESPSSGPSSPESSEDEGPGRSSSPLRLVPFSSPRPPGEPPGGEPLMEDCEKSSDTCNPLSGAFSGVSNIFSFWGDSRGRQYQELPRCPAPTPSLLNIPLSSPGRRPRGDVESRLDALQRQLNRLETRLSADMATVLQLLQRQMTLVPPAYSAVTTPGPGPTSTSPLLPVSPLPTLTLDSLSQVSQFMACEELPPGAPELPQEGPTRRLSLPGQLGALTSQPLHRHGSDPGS
row,Structure (SMILES),"hERG current change (%, negative = inhibition) at 10uM"
1,O=C(Nc1cccc(Cl)c1)OCc1cn(-c2ccc(Cl)cc2)nn1,1.69%
2,Oc1c(C(c2cccs2)N2CCN(c3ccccc3)CC2)ccc2cccnc12 (stereo not drawn),7.17%
3,O=C(O)c1ccc(/C=N/Nc2ncc(C(F)(F)F)cc2Cl)cc1,3.54%
4,COc1cc(OC)c2c(C)cc(=O)oc2c1C(CCN1CCN(c2ccccc2)CC1)c1ccc2c(c1)OCO2 (stereo not drawn),-11.1%
5,O=C(O)c1cc(-c2cccc(Cl)c2)nc2nc(N3CCCCC3)sc12,8.18%
6,CCOCCCNC(=O)CN1C(=O)COc2ccc(S(=O)(=O)N3CCC(C)CC3)cc21,6.25%
7,Clc1ccc2nnnc(-c3ccccc3)c2c1,-9.98%
8,CC1=NN(c2ccccc2)C(=O)/C1=C/c1c(O)n(-c2ccc(F)cc2)[nH]c1=O,46%
9,CCOc1ccc(-n2nnc3c(=O)n(CC(=O)N4CCCc5ccccc54)cnc32)cc1,-4.52%
10,CCCCCC(=O)N1CC2(CC(c3cccc(NC(=O)CC(c4ccccc4)c4ccccc4)c3)=NO2)C[C@@H]1C(N)=O (stereo partly drawn),11.4%
11,Cc1[nH+]csc1CCOC(=O)c1ccc([N+](=O)[O-])cc1.[Cl-],-35.4%
12,COc1cccc(C(=O)O/N=C(\N)c2ccccn2)c1,-2.49%
13,CC(=O)c1ccc(N2CCN(C(=O)/C=C/c3ccc(S(=O)(=O)N4CCOCC4)cc3)CC2)cc1,-30.3%
14,COc1ccccc1N1CCN(C2CCN(C(=O)COc3ccccc3)CC2)CC1,-25.4%
15,Cc1sc(NC(=O)CN2CCN(c3ccccn3)CC2)c(C#N)c1C,2.51%
16,COc1ccc(CCn2c(=N)c(C(=O)NCCN3CCOCC3)cc3c(=O)n4ccccc4nc32)cc1OC,-32.5%
17,CN1C(=O)N(C)C(=O)C2(Cc3cc([N+](=O)[O-])ccc3N(C)C2c2ccccc2)C1=O (stereo not drawn),-17.6%
18,CC1CCN(C(=O)COc2ccc3ccccc3c2Br)CC1,11.8%
19,C=CCc1cccc2cc(C(=O)N(CC)CC)c(=O)oc12,-6.47%
20,CCCN1CCN(C(=O)Nc2ccc(OCC)cc2)CC1,-1.93%
21,O=S(=O)(Cc1ccccc1)N1CCCC(c2nc(-c3ccc(F)cc3)no2)C1 (stereo not drawn),-3.59%

row,Structure (SMILES),"hERG current change (%, negative = inhibition) at 10uM"
1,O=C(O)C(=O)/C(=C\c1ccccc1)c1ccc2ccccc2n1,13.9%
2,O=C(C1=C[C@@H](c2ccc3c(c2)OCO3)C[C@@H](OCCCCO)O1)N1CCOCC1,7.64%
3,CCN(CC)CCN(Cc1cc2ccc(C)cc2[nH]c1=O)C(=S)Nc1ccccc1C(=O)OC,-64.2%
4,CC(=O)Nc1ccc2c(COC(=O)CC3Sc4ccccc4NC3=O)cc(=O)oc2c1 (stereo not drawn),-9.75%
5,Cn1ncc2c(Nc3cccc([N+](=O)[O-])c3)ncnc21,7.09%
6,COc1ccc(-c2sc(Nc3ccccc3)n[n+]2-c2ccc(F)cc2)c(OC)c1OC.[Cl-],-72.2%
7,O=C(C1CCCN(S(=O)(=O)c2cnc[nH]2)C1)N1CCN(c2ccc(Cl)cc2)CC1 (stereo not drawn),-35%
8,O=C(CN1CCC(NC(=O)Nc2ccccc2)CC1)Nc1ccccc1F,-18.3%
9,CCOc1ccc(C(=O)Nc2cccc3nsnc23)cc1[N+](=O)[O-],5.23%
10,CC(=O)OCCn1c(=O)c2cc3c(=O)n(CCOC(C)=O)c(=O)c3cc2c1=O,-4.39%
11,CCCCCOc1ccc(Br)cc1/C(C)=N/NC1=NCCN1,-70.1%
12,COc1ccc(/C=C2\SC(=S)N(CCCC(=O)NC3CCCC3)C2=O)cc1OC,-12.2%
13,C/C(=C\c1ccccc1)C(=O)NCCCn1ccnc1,-10.1%
14,Cl.c1ccc2c(NCC3CCCO3)nc(N3CCCCC3)nc2c1 (stereo not drawn),-72.9%
15,CCc1ccc(N/C(N)=N/c2nc(CSc3ccccn3)cc(=O)[nH]2)cc1,3.29%
16,O=C(O)C1Sc2[nH]c(=O)sc2C2c3cc(Cl)ccc3OC(=O)C12 (stereo not drawn),14.5%
17,O=C(Nc1cccc(-c2cccc(Cl)c2)c1)C1CCN(Cc2ccon2)CC1,-52.7%
18,CC(CNC(=O)CCc1nnc2ccc(N3CCC4(CC3)OCCO4)nn12)c1ccccc1 (stereo not drawn),-0.296%
19,O=C(CN1CCN(Cc2ccccc2)CC1)N/N=C/C=C/c1ccco1,-47.2%
20,Cc1cccc(N(C(=O)c2csnn2)C(C(=O)NCc2ccccc2)c2ccncc2)c1 (stereo not drawn),-18.7%
21,O=C(N/C(=C\c1cccc([N+](=O)[O-])c1)C(=O)N1CCOCC1)c1ccc([N+](=O)[O-])cc1,12.5%

row,Structure (SMILES),"hERG current change (%, negative = inhibition) at 10uM"
1,O=c1nc2ccccc2c2n1CC(CN1CCN(c3ccccc3F)CC1)N2 (stereo not drawn),-50.3%
2,CCN(C(=O)COC(=O)c1c(C)nsc1NC)c1ccccc1,-11.9%
3,COc1ccc(Cc2nnc(N)s2)cc1,15.3%
4,CCCc1cc(=O)oc2cc(OCC(=O)N3C[C@H]4C[C@@H](C3)c3cccc(=O)n3C4)c(Cl)cc12,-14.7%
5,COC(=O)Cc1ccc(NC(=S)N2CCCC(CO)C2)cc1 (stereo not drawn),-63.2%
6,Cc1cc2c(NC(=O)Nc3ccc(C(F)(F)F)cc3)cccc2nn1,-2.37%
7,Cn1c(=O)c(=O)n(C)c2cc(S(=O)(=O)N3CCC(Cc4ccccc4)CC3)ccc21,-10.9%
8,Cc1cc(C)c2c(CN3CCN(CCO)CC3)cc(=O)oc2c1,-50.4%
9,CN1CCN(C(=O)C2=C[C@@H](C3CC3)C[C@@H](OCc3ccc(CO)cc3)O2)CC1,16.5%
10,Cc1csc(N2CCCC2c2nc3cc(Cl)c(N4CCCCC4)cc3n2CCOCCO)n1 (stereo not drawn),-47.3%
11,N#CC1(CCCN2CCCCC2)c2ccccc2CCc2ccccc21.O=C(O)C(=O)O,-52.7%
12,COc1ccc(CN2C(=NC(=O)CCC3CCCC3)SC3CS(=O)(=O)CC32)cc1 (stereo not drawn),19.7%
13,Cc1ccc(NC(=S)NC2CCCC2)cc1,4.64%
14,COc1ccc(C(=O)COC(=O)CNC(=O)c2ccc(OC)cc2)cc1,-52.6%
15,CCN1CCN(C(CNS(=O)(=O)c2cccs2)c2cccnc2)CC1 (stereo not drawn),-61.4%
16,S=c1[nH]nc(-c2ccco2)n1/N=C/C=C/c1ccco1,13.7%
17,O=C(NCCCN1CCOCC1)c1cc(-c2cccs2)on1,-15.7%
18,CCOc1ccccc1NC(=O)COc1ccc(S(=O)(=O)N2CCCC2)cc1,-4.32%
19,O=c1c2ccccc2nc(-c2ccc(Cl)cc2)n1C1CCS(=O)(=O)C1 (stereo not drawn),-2.23%
20,CCOC(=O)C1CCN(CCC(=O)Nc2cccc(C)c2)CC1.Cl,-66.8%
21,N#C/C(=C(\O)Cc1ccccc1)c1nc2ccccc2[nH]1,15.6%

row,Structure (SMILES),"hERG current change (%, negative = inhibition) at 10uM"
1,COC(=O)c1[nH]c2ccc(Br)cc2c1NC(=O)C(C)N1CCN(C2CCCCC2)CC1 (stereo not drawn),-78.2%
2,COc1ccccc1CC(NC(C)=O)C(=O)NC1CCN(C(=O)Nc2ccc(F)cc2)CC1 (stereo not drawn),-1.82%
3,Cc1cc(Cl)ccc1OCC(=O)Nc1cccc(S(=O)(=O)N2CCCC2)c1,-1.87%
4,COc1ccc(N2CCN(CCCNC(=O)CN3CCN(Cc4ccccc4C)C3=O)CC2)cc1,-46.5%
5,CCN(c1ccccc1)S(=O)(=O)c1ccc(Cl)c(NC(=O)CN(C)C2CCN(C)CC2)c1,-38.8%
6,Nn1c(SCC(=O)NC(=O)Nc2ccc3c(c2)OCCO3)nnc1C1CC1,14.3%
7,COc1ccccc1-c1nc(C(=O)NCC2CCCO2)cc2c1[nH]c1ccccc12 (stereo not drawn),-29%
8,Cc1nnc(OCc2nc3ccccc3n2C)c2ccccc12,-27.4%
9,Cc1ccc(NC(=S)N/N=C/c2ccc([N+](=O)[O-])s2)cc1,-3.04%
10,CC(C)c1nnc(NC(=O)CC(C)c2ccccc2)s1 (stereo not drawn),1.39%
11,COc1ccc(C(=O)N2C(=S)NC(=O)/C2=C\c2ccc(C)cc2)cc1,-2.42%
12,CCN1CCN(CCCN(Cc2ccco2)C(=S)Nc2ccc(Cl)c(C)c2)CC1,-74.8%
13,O=C(c1ccccc1)N1CCN(c2ccc([N+](=O)[O-])c(NCC3CCCO3)c2)CC1 (stereo not drawn),-76.9%
14,CCN(CC)CCCN=Cc1c(O)n(-c2cccc(C)c2)c(=O)c2ccccc12,-42.8%
15,N#Cc1ccccc1NCC(=O)N1CCN(S(=O)(=O)c2ccccc2)CC1,-1.49%
16,COc1ccc(NC(=O)CN(C)C(=O)/C=C/c2cn(Cc3ccccc3)nc2-c2cccnc2)cc1,-25.9%
17,O=C(Nc1ccc(Cl)c(Cl)c1)N(CCCN1CCOCC1)Cc1cccnc1,-55.5%
18,CC(=O)c1cnc2cc(-c3ccc(C)cc3)nn2c1C,-4.26%
19,Cc1ccc2[nH]c(=O)c(CN(CCCN(C)C)C(=O)Nc3cccc(Cl)c3)cc2c1,-53.6%
20,N#Cc1c(N)sc(=S)c2c1CCN(Cc1ccccc1)C2,-5.46%
21,O=C(CCc1ccccn1)N1CCCC(N2CCN(c3cccc(C(F)(F)F)c3)CC2)C1 (stereo not drawn),-68.2%

# Source: PMC4336329 (PLoS ONE, 2015)
